# According to ChEMBL document CHEMBL3988442, “University of Dundee, Small-Polar-MMV Screening Library” (2021):
# Several values for one entry are separate records, joined by “and”; a condition that tells them apart may be missing. Equal entries are not always repeated. About 290 (0.85%) of roughly 34,000 compounds showed an effect of 50% or more. Many of the other results were omitted from the sample, so strong results are more common in it than they were.
# Tested on: Plasmodium falciparum
# Assay: Plasmodium falciparum sporozoite viability assay
# Type: functional, organism-based
# Parameters: scale not given: in the data most compounds retested in dose-response had high values
Compound,Percent Effect [%],Percent Effect (10 mM as filed; unlikely as a test dose)
O=C1COc2cc(OC[C@@H]3CCCN4CCCC[C@H]34)ccc21,-3.094,
NC(=O)Cn1cc(NC(=O)N2CCCC(O)C2)cn1 (centres undefined),9.794,
CN(C)c1ccc(C(=O)N2CCC(c3cc4ncccc4[nH]3)CC2)cc1,-1.989,
CS(=O)(=O)NCc1cc(-c2cc(F)cc(F)c2)nc(N2CCCC2)n1,13.63,
CCc1nc(CN2CCN(CC(O)c3ccccc3)CC2)no1 (centres undefined),,4.576% and 5.713% and -3.353%
Cc1ccc(Nc2nccc(C3CCN(C(=O)CN)C3)n2)nc1.Cl (centres undefined),,81.99% and 45.72% and 74.53%
CCC(=O)NC1CCCN(C(=O)Nc2cccc(COC(C)C)c2)C1 (centres undefined),3.429,
Cc1nn(C)cc1-c1cncn1CCc1ccc2c(c1)OCCO2.Cl,,35.23% and 54.6% and 46.78%
Cn1cnc2c1CCN(Cc1csc(-c3ccc(F)cc3)n1)C2,,-9.047% and 9.476% and -2.391%
CO[C@H]1C[C@@H](O)C12CCN(C(=O)NCc1ccco1)CC2,8.391,
Cc1ccccc1C(C(=O)O)N(C)CC1CCOCC1 (centres undefined),-26.36,
COCc1noc(-c2ccc(N3CCCC3c3nccs3)nc2)n1 (centres undefined),12.02,
CNc1cc(C)nc(C2CN(Cc3ccc(Cl)cn3)CCO2)c1 (centres undefined),20.7,
O=C(O)C(F)(F)F.O=C(c1ccsc1)N1C[C@@H]2CCN(c3cccnc3)C[C@@H]2C1,9.933,
Cn1ccnc1C(=O)N[C@@H]1CN(Cc2ccoc2)[C@@H]2CCCO[C@@H]21.O=C(O)C(F)(F)F,4.904,
Cc1cc(C)n(CC2CCCCN2CC(=O)NC2CCOCC2)n1 (centres undefined),14.15,
Cc1nccn1C1CCCN(C(=O)CCCNc2ncccn2)C1 (centres undefined),3.922,
Cc1nnc2n1CCN(C(=O)c1cc(C)n(-c3cccnc3)c1C)C2,,-3.499% and -16.38% and -11.58%
Clc1cc(CN2CCCCC2Cn2cncn2)c2ncccc2c1 (centres undefined),-10.63,
NC(=O)C1CN(c2ccc3cc(Br)ccc3n2)CCO1 (centres undefined),,80.55% and 85.86%
CN(C)C(=O)CN1CCC2(CCN(S(C)(=O)=O)CC2)C1=O,9.72,
Cc1cc(N2CCN(c3ccc(=O)[nH]n3)CC2)nc(-c2ccncc2)n1,8.684,
CN(C)c1ccc(C(=O)N2CCN(CC(O)C(C)(C)C)CC2)nn1 (centres undefined),-6.949,
O=C(Cc1ccc(F)cc1)N1CCn2c(Cn3cncn3)cnc2C1,8.505,

Compound,Percent Effect [%],Percent Effect (10 mM as filed; unlikely as a test dose)
CC(NC(=O)c1cc(N2CCNC2=O)ccc1F)c1ccc(F)cc1 (centres undefined),,-9.982% and -2.184%
Cc1ccc(Sc2ccc(N3CCC(C(=O)O)CC3)nn2)cc1,,64.84% and 62.96%
COc1ccc(CNCc2c(C)nn(C)c2N2CCOCC2)cc1,,-16.18% and -2.312% and -16.24%
Cc1nc(-c2nc(C(=O)NC3CC3)c3ccccn23)cn1C(C)C,,58.89% and 55% and 41.86%
CNCC(=O)N1CCCC(c2ccnc(Nc3cnccn3)n2)C1 (centres undefined),-8.636,
Cc1cc(C)n(CC2CCCN2CCS(C)(=O)=O)n1 (centres undefined),6.268,
Cc1cccc(CN2CCC(c3csc4nccn34)CC2)n1.O=CO,3.885,
CC1=N[C@@]2(CC[C@@H]3CN(Cc4ccccc4)C[C@@H]32)C(=O)N1CC1CC1.O=C(O)C(F)(F)F,2.527,
Cc1nnc2n1CCN(C(=O)c1cc(C)n(-c3ccccc3)c1C)C2,,80.6% and 90.57% and 75.3%
CSc1nccc(N2CCC(NCc3ccc4c(c3)OCO4)CC2)n1,4.585,
Cc1nc(C2CN(C)CCO2)cc(N2CCSCC2)n1 (centres undefined),-0.8223,
CN1CCN(c2ccc(NS(=O)(=O)c3ccc(Br)s3)cc2C(=O)O)CC1,4.745,
CC(C)C(=O)N1CCN(Cc2csc(-c3ncccn3)n2)CC1,,77.28% and 53.85% and 54.68%
CC(C1CC1)N(C)C(=O)c1cnc(-c2ccc3c(c2)OCO3)s1 (centres undefined),,53.72% and 75.58% and 50.81%
Cc1cc(NC(=O)CNC2CCc3nc(C(C)C)nn3C2)no1 (centres undefined),3.617,
Cc1cnn(CC2CCCCN2Cc2nc(C)c3ccccc3n2)c1 (centres undefined),,35.56% and 21.88% and 27.76%
CCN1CCN(Cc2coc(-c3cccc(F)c3)n2)CC1,,64.85% and 77.13% and 53.15%
COCCOc1ncccc1NCc1nc2ccccc2n1C,,12.39% and -0.3581% and 11.74%
CN1CCC(CCc2ccnc(NC(=O)c3ccccn3)c2)CC1,,67.18% and 85.05% and 49.69%
Cc1cnn(CCNCc2nnc(C3CC3)o2)c1,9.956,
OC1CCCOC12CCN(CCCOc1ccccc1F)CC2 (centres undefined),2.153,
Cc1cccc(C(=O)N2CCN(C(=O)Cc3ccccn3)CC2)c1C,,0.7402% and -14.31% and -17.8%
CCc1nc(CC(=O)N2CCCCC2Cn2cccn2)cs1 (centres undefined),3.352,
Cc1cn2c(n1)C(CNCC1=Cc3ccccc3OC1)CCC2 (centres undefined),,102.3% and 118.3% and 103.2%

Compound,Percent Effect [%],Percent Effect (10 mM as filed; unlikely as a test dose)
Cl.Clc1ccc(-c2ccc(C3CNCCO3)nc2)cc1 (centres undefined),,88.25% and 80.55% and 85.69%
CC(O)CN1CCN(Cc2csc(-c3cnn(C)c3)n2)CC1 (centres undefined),8.176,
O=C1NC(=O)c2c3c(nc(O)c21)CCCC3,,-19.04% and -16.96% and 3.732%
Cc1nccn1CC1CCCN1S(=O)(=O)Cc1ccc(F)cc1 (centres undefined),5.478,
Cl.c1ccc(-c2ccc(C3CNCCO3)nc2)cc1 (centres undefined),,93.99% and 69.13% and 81.53%
CCOC(=O)[C@@H]1[C@@H](O)C(=O)N(C)C12CCN(C(=O)c1ccco1)CC2,7.177,
c1cncc(CCc2nc(C3CC3)nn2-c2ccc3c(c2)OCCO3)c1,,41.36% and 42.97%
Cn1nc(C2CNCCO2)cc1CCOc1ccc(C(F)(F)F)cc1 (centres undefined),8.847,
O=C(CCCc1nnc(-c2ccccc2)o1)N1CCN(C2CC2)CC1,16.07,
COc1ccc(-n2ncc3c2NC(=O)CSC3C(C)C)cc1 (centres undefined),-10.71,
Cc1nc(C)n(CC2CCCN(CCOc3ccc(C#N)cc3)C2)n1 (centres undefined),-0.23,
c1cc(N2CCOCC(Cc3ccc4[nH]ccc4c3)C2)ncn1 (centres undefined),5.765,
Cc1ccc(C2(C(=O)NCCCn3cccn3)CCOCC2)cc1,,-25.15% and -19.39%
Cc1nc[nH]c1CN1CCCC12CCN(c1nc3ccccc3s1)CC2,,73.34% and 82.13%
COc1c(C2CCCN2CC(=O)Nc2nc(C)cs2)c(C)nn1C (centres undefined),-5.597,
O=C(c1ccc(-n2cccn2)nc1)N1CCC(c2ccn[nH]2)C1 (centres undefined),-0.6869,
CN(Cc1noc(C2CC2)n1)C1CCN(Cc2ccccc2C#N)C1 (centres undefined),5.942,
O=C(CCCc1ccccn1)N1CCCC(n2cccn2)C1 (centres undefined),0.2979,
CCC(=O)N1CCCC(C(=O)c2cnn(-c3ccc(F)cc3)c2N)C1 (centres undefined),,46.01% and 80.8% and 57.02%
Cc1nc(C)n(CC2CCCN2Cc2nc(-c3ccco3)no2)n1 (centres undefined),,-0.3641% and 0.04429% and -1.23%
O=C(c1ccc(C2CCCO2)s1)N1Cc2ccccc2C1 (centres undefined),,-3.474% and -5.294% and -6.784%
c1cnc(-c2nc(CN3CCC(c4ccn[nH]4)CC3)cs2)nc1,5.764,
c1ccc(-c2nnc(N3CCCC4(CCOC4)C3)s2)cc1 (centres undefined),,67.59% and 93.8% and 88.49%
Cc1cncnc1C1CCN(CC2CC2)CC1,1.471,

Compound,Percent Effect [%],Percent Effect (10 mM as filed; unlikely as a test dose)
CCOC[C@@H]1CC[C@H]2[C@H](CCN2C(=O)c2cnccn2)O1,-3.07,
CC(=O)Nc1cc(CCC2CCN(C(=O)c3ccccn3)CC2)ccn1,,2.531% and -14.73% and -5.68%
CC(C)COCc1cncc2c1CCN(C(=O)c1cscn1)C2.O=C(O)C(F)(F)F,5.063,
Cc1noc(C)c1CCC(=O)NCC1(O)CCN(c2ccccn2)C1 (centres undefined),8.46,
CCn1cc(CNc2ccc(N(C)CCOC)cn2)cn1,,4.885% and 7.278%
c1ccc(-c2nc(CN3CCOC(Cn4cccn4)C3)cs2)cc1 (centres undefined),,-13.99% and -29.39%
CN1CCCc2cc(CNC(=O)c3cc[n+]([O-])cc3)ccc21,8.46,
O=c1cc(N2CCCC2)cnn1CCc1cccc(F)c1,,40.92% and 61.99%
Cc1n[nH]c(C2CN(C(=O)c3cc4c(s3)CCCC4)CCO2)n1 (centres undefined),,11.47% and -8.902% and 7.352%
O=C1CCCN1CCCC(=O)N1CCCC(c2ccn[nH]2)C1 (centres undefined),5.64,
N#Cc1c(N)nc2c(c1C1CCOC1)CCc1cc(O)ccc1-2 (centres undefined),4.476,
CCn1c(N)nc2cc(C(=O)NCc3ccccc3Cl)cnc21,,-6% and 9.799% and 1.435%
CCc1nnc(CN2CCOC(Cn3cccn3)C2)o1 (centres undefined),11.86,
Cc1cnn(CC2CN(Cc3nc4ccccc4s3)CCO2)c1 (centres undefined),,55.85% and 70.99% and 46.92%
Cc1noc(C2CCN(C(=O)c3ccc(N(C)C)nc3)CC2)n1,4.187,
Cc1ccc(N2CCCC(NCC3=Cc4ccccc4OC3)C2)nn1 (centres undefined),9.337,
CC(=O)Nc1nc(C(=O)N2CCCCC2Cn2cc(C)cn2)cs1 (centres undefined),-12.14,
CCC(O)CN1CCN(C(=O)c2sccc2OC)CC1 (centres undefined),5.511,
CN(C)c1nc2c(c(N3CCc4ccccc4C3)n1)CCNC2,6.667,
COc1ncccc1CN1CCc2[nH]nc(C(=O)N(C)C)c2C1,10.07,
COc1cccc(-n2c(C)cc(C(=O)NC(C)(C)C(N)=O)c2C)c1,5.357,
CC(C)NC(=O)C1CCN(c2nc3nc[nH]c(=O)c3s2)CC1,4.304,
